Measurements taken from PubChem BioAssay.
Several values for one entry are separate records, joined by “and”; a condition that tells them apart may be missing. Identical values can stand only once. Activity calls are given as the source filed them. Cut-off read from the data, not from the text of the source: active = inhibition above about 37%; inactive = the rest.

Test system: Hepatitis C virus NS3 helicase
Test: HCV NS3 helicase inhibitors, primary screen, biochemical, fluorescence polarization, LOPAC1280 library (AID 687035)
Conditions: Purified HCV NS3 helicase, Cy5-dT15 ssDNA binding fluorescence polarization; stronger effect = higher value; concentration not given here

Question: For `CN(C)CC[C@@H](c1ccc(Br)cc1)c1ccccn1`, which inhibition is on record?
Answer: The inhibition was 0% (inactive).

Question: `CCN(CC)CCNC(=O)c1ccc(NC(C)=O)cc1` was tested. Which inhibition did it give?
Answer: The inhibition was -3% (inactive).

Question: Which inhibition does the source give for `CC(C(=O)O)c1ccc(CC2CCCC2=O)cc1` (stereo not drawn) here?
Answer: The inhibition was -4% (inactive).

Question: For `Cc1cn([C@H]2C=C[C@@H](CO)O2)c(=O)[nH]c1=O`, which inhibition is on record?
Answer: The inhibition was -2% (inactive).

Question: For `C[C@H](NC(CCc1ccccc1)C(=O)O)C(=O)N1CCC[C@H]1C(=O)O` (stereo partly drawn), which inhibition is on record?
Answer: The inhibition was -5% (inactive).

Question: `CCOC(=O)c1ncn2c1CN(C)C(=O)c1cc(F)ccc1-2` was tested. Which inhibition did it give?
Answer: Its inhibition is -4% (inactive).

Question: With `CC(=O)[C@]1(O)Cc2c(O)c3c(c(O)c2[C@@H](O[C@H]2C[C@H](N)[C@H](O)[C@H](C)O2)C1)C(=O)c1ccccc1C3=O` as the compound, how does the inhibition read?
Answer: The inhibition was -1% (inactive).

Question: With `C=CCc1ccccc1OCC(O)CNC(C)C` (stereo not drawn) as the compound, how does the inhibition read?
Answer: Its inhibition is -4% (inactive).

Question: Which inhibition does the source give for `Cc1[nH]c(=O)c(C#N)cc1-c1ccncc1` here?
Answer: The inhibition was -3% (inactive).

Question: How did the inhibition turn out when `Nc1c2c(nc3ccccc13)CCCC2O` (stereo not drawn) was run?
Answer: The inhibition was -4% (inactive).

Question: For `Nc1nc2c(ncn2COC(CO)CO)c(=O)[nH]1`, which inhibition is on record?
Answer: The inhibition was -2% (inactive).

Question: Which inhibition does the source give for `CCN1CCC[C@H]1CNC(=O)c1c(O)c(Cl)cc(Cl)c1OC` here?
Answer: Its inhibition is -2% (inactive).

Question: With `Cc1cccc(C)c1NC(=O)C(C)N` (stereo not drawn) as the compound, how does the inhibition read?
Answer: The inhibition was -5% (inactive).

Question: How did the inhibition turn out when `Nc1nnc(-c2cccc(Cl)c2Cl)c(N)n1` was run?
Answer: The inhibition was -5% (inactive).

Question: With `NNc1nncc2ccccc12` as the compound, how does the inhibition read?
Answer: The inhibition was -3% (inactive).

Question: `CCN1CCCC1CNC(=O)c1cc(S(=O)(=O)CC)c(N)cc1OC` (stereo not drawn) was tested. Which inhibition did it give?
Answer: Its inhibition is -3% (inactive).

Question: With `C=Cc1c(C)c2cc3[nH]c(cc4nc(cc5nc(cc1[nH]2)C(C)=C5CCC(=O)O)C(CCC(=O)O)=C4C)c(C)c3C=C` as the compound, how does the inhibition read?
Answer: The inhibition was 140% (active).

Question: How did the inhibition turn out when `Clc1ccc2nsnc2c1NC1=NCCN1` was run?
Answer: The inhibition was -3% (inactive).

Question: `COc1cc(C(=O)OCCCN2CCCN(CCCOC(=O)c3cc(OC)c(OC)c(OC)c3)CC2)cc(OC)c1OC` was tested. Which inhibition did it give?
Answer: Its inhibition is -3% (inactive).

Question: How did the inhibition turn out when `CCc1c(C)[nH]c2c1C(=O)C(CN1CCOCC1)CC2` (stereo not drawn) was run?
Answer: Its inhibition is -4% (inactive).

Question: `COc1ccccc1N1CCN(CC(O)COc2cccc3ccccc23)CC1` (stereo not drawn) was tested. Which inhibition did it give?
Answer: Its inhibition is -2% (inactive).

Question: `CN(C)CC[C@@H](c1ccc(Cl)cc1)c1ccccn1` was tested. Which inhibition did it give?
Answer: Its inhibition is -6% (inactive).

Question: For `CN(C)CCOC(=O)COc1ccc(Cl)cc1`, which inhibition is on record?
Answer: Its inhibition is 0% (inactive).

Question: For `Brc1c(NC2=NCCN2)ccc2nccnc12`, which inhibition is on record?
Answer: The inhibition was -3% (inactive).

Question: With `O=C1N(c2ccccc2)c2ccccc2C1(Cc1ccncc1)Cc1ccncc1` as the compound, how does the inhibition read?
Answer: Its inhibition is -7% (inactive).

Question: How did the inhibition turn out when `CN(Cc1cnc2nc(N)nc(N)c2n1)c1ccc(C(=O)N[C@@H](CCC(=O)O)C(=O)O)cc1` was run?
Answer: Its inhibition is -1% (inactive).

Question: For `Nc1ccn([C@H]2CC[C@@H](CO)O2)c(=O)n1`, which inhibition is on record?
Answer: The inhibition was 0% (inactive).

Question: Which inhibition does the source give for `CCN1CCC[C@H]1CNC(=O)c1cc(S(N)(=O)=O)ccc1OC` here?
Answer: Its inhibition is -1% (inactive).

Question: For `Oc1ccc(C2CNCCc3c2cc(O)c(O)c3Cl)cc1` (stereo not drawn), which inhibition is on record?
Answer: Its inhibition is -3% (inactive).

Question: Which inhibition does the source give for `Cc1ccc(C(=O)Nc2ccc(S(=O)(=O)O)c3cc(S(=O)(=O)O)cc(S(=O)(=O)O)c23)cc1NC(=O)c1cccc(NC(=O)Nc2cccc(C(=O)Nc3cc(C(=O)Nc4ccc(S(=O)(=O)O)c5cc(S(=O)(=O)O)cc(S(=O)(=O)O)c45)ccc3C)c2)c1` here?
Answer: The inhibition was 96% (active).

Question: With `NC1CCN(c2cccc(Cl)n2)CC1` as the compound, how does the inhibition read?
Answer: Its inhibition is -6% (inactive).

Question: With `COc1ccc(C2CNC(=O)C2)cc1OC1CCCC1` (stereo not drawn) as the compound, how does the inhibition read?
Answer: The inhibition was -7% (inactive).

Question: `CNCC(O)c1ccc(O)c(O)c1` (stereo not drawn) was tested. Which inhibition did it give?
Answer: Its inhibition is 0% (inactive).

Question: For `CNC[C@H](O)c1cccc(O)c1`, which inhibition is on record?
Answer: The inhibition was -1% (inactive).

Question: For `Cc1scc2c1N(C(=O)CN1CCN(C)CC1)c1ccccc1NC2=O`, which inhibition is on record?
Answer: The inhibition was -3% (inactive).

Question: For `C=CC(N)CCC(=O)O` (stereo not drawn), which inhibition is on record?
Answer: The inhibition was 0% (inactive).

Question: How did the inhibition turn out when `OCc1cc(C(O)CNCCCCCCOCCCCc2ccccc2)ccc1O` (stereo not drawn) was run?
Answer: The inhibition was 2% (inactive).

Question: With `C[N+](C)(C)CCCCCC[N+](C)(C)C` as the compound, how does the inhibition read?
Answer: Its inhibition is 0% (inactive) and -2% (inactive).
